High-throughput results (PubChem)
KB-V1 MDR tox – kills drug-selected multidrug resistant KB-V1 cells. Potency, µM (highest dose often 46.1 µM), actives largely listed as cytotoxic. actives 3.4% (n = 400,000). KB-V1 MDR cells viability, CellTiter-Glo, 72 h. AID 1347076; further: on the % scale 0 is the no-effect control and ±100 the full control effect; nearly all actives have a fitted effect of over 60% in size
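Compound-treated KB-V1 multidrug-resistant cells, 72 h, 37 degrees C; viability by CellTiter-Glo. Fitted qHTS curves give the values.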
KB-3-1 tox – KB-3-1 parental cell cytotoxicity. Potency, µM (doses to about 46.1 µM), most hits filed as cytotoxic. AID 1347075. actives 1.4% (n = 400,000). KB-3-1 viability, CellTiter-Glo ATP luminescence, 72 h; further: on the % scale 0 is the no-effect control and ±100 the full control effect; nearly all actives have a fitted effect of over 60% in size
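Here the drug-naive KB-3-1 line serves as comparator for MDR sub-line selectivity; cells received compound titrations, 72 h at 37 °C, then CellTiter-Glo readout.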
MCF10A rereplic – induces DNA re-replication in MCF 10a normal breast cells; MCF 10A DNA re-replication, Hoechst nuclear intensity, 48 h; Potency, µM (titrated, usually from 46.1 µM), inactives show at the highest dose activity, positive = re-replication, usual class: activators; actives 2.9% (n = 350,000); further: % of control where 0% means no effect; nearly all actives have a fitted effect of over 50% in size
SW480 rereplic – induces DNA re-replication in SW480 colon adenocarcinoma cells; SW480 DNA re-replication, Hoechst DNA content imaging, 48 h; actives 1.8% (n = 340,000); Potency, µM (series often up to 46.1 µM), inactives show at the highest dose re-replication activation, hits mostly activators; AID 624297; further: % of control where 0% means no effect; nearly all actives have a fitted effect of over 55% in size
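Hoechst fluorescence of nuclei (405 nm excitation, 500-530 nm emission) measured by plate-scanning imager after 48 hr compound exposure at 37 C; re-replication scored as increased number of nuclei with elevated intensity.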
HT1080-NT tox – kills 2HG-producing HT-1080-NT fibrosarcoma cells; Potency, µM (doses to about 46.1 µM), for inactives: at the highest dose activity, negative = less viability, actives largely listed as cytotoxic; HT-1080-NT fibrosarcoma viability, CellTiter-Glo ATP luminescence, 48 h; actives 1.6% (n = 360,000);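 further: NT is the 2HG producing partner of a matched IDH1 knockdown line; 0% = DMSO-treated cells and -100% = media-only wells without cells; nearly all actives have a fitted effect of over 55% in size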
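Read-out is CellTiter-Glo luminescence after 10 minutes at room temperature, following 48 hours' compound treatment of HT-1080-NT cells (750 cells/well, RPMI, 5% FBS, 37 degrees C).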
HT1080 IDH1KD tx – HT-1080 IDH1 knockdown cell toxicity (counter line); HT-1080 IDH1 knockdown viability, ATP luminescence, 48 h; Potency, µM (top dose mostly 46.1 µM), for inactives: at the highest dose activity, negative = toxicity, usual class: cytotoxic; actives 2% (n = 360,000); AID 686971;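 further: 0% = DMSO wells and -100% = cell-free medium wells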
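IDH1KD HT-1080 cells, 750/well, RPMI + 5% FBS; compound pinned after 2 h settling; 48 h, 37 °C; CellTiter-Glo luminescence; % activity normalised to DMSO and no-cell wells; curves fitted, classed by r2 and efficacy.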
* hit, by the source's call; i = inactive; ? = inconclusive; . = not tested or not shown; ! = not confirmed by another sample. Hits are enriched below; roughly 8% of the tested compounds scored in any of these assays. The call rests on the fitted dose curve; in most records, active means well fitted curve in the direction sought with a large enough effect; inconclusive means small, poorly fitted or top-dose-only effect, or another doubt; inactive means no such curve, though single readings can be large; an effect the other way counts as inactive or inconclusive. Potency means the concentration at half of the fitted maximal effect.

SMILES | KB-V1 MDR tox | KB-3-1 tox | MCF10A rereplic | SW480 rereplic | HT1080-NT tox | HT1080 IDH1KD tx
CCCNS(=O)(=O)c1ccc(OCC(=O)N2CCN(Cc3ccc4c(c3)OCO4)CC2)cc1 | ? | i | ? | -2% | -11% | -2%
C[C@H]1O[C@H]1P(=O)(O)O | i | i | ? | ? | 18% | -5%
CC(=O)O[C@H]1C[C@@H]2CC[C@@H]3[C@H](CC[C@@]4(C)[C@H]3C[C@H]([N+]3(C)CCCCC3)[C@@H]4OC(C)=O)[C@@]2(C)C[C@@H]1[N+]1(C)CCCCC1 | i | i | -32% | -23% | -14% | -12%
Brc1ccc(Oc2ccc(Br)cc2Br)c(Br)c1 | i | i | ? | -5% | 10% | 0%
CN(C)C1(CNC(=O)Nc2ccc(Cl)c(Cl)c2)CCCCC1 | i | i | 37% | ? | 21µM* | ?
CN1C(=O)C(=Cc2ccccc2OCc2ccc(C(=O)O)cc2)C(=O)N(C)C1=O | i | i | ? | 7% | -11% | 2%
CSc1ncc(C(=O)Nc2ccc(Cl)cc2C(=O)c2ccccc2)c(C)n1 | i | i | . | . | . | .
CC(C)n1c(O)c(C2c3cc(Cl)ccc3Oc3[nH]c(=O)n(C(C)C)c(=O)c32)c(=O)[nH]c1=O (stereo unspecified) | 7.3µM* | 8.2µM* | 2.1µM* | ? | 5.2µM* | 2.3µM*
[O]=[Cr](=[O])([OH])[O][Cr](=[O])(=[O])[OH] | . | . | 12µM*! | ? | . | .
C[C@]12CCC(=O)C=C1C=CC1C2CC[C@@]2(C)C1CC[C@@H]2O (stereo partly specified) | 3.7µM* | ? | -27% | -15% | 0% | 0%
O=S1(=O)N(Cc2ccccc2)CCCN1Cc1ccc(F)cc1Cl | i | i | . | . | . | .
c1cc2c(cc1NC1=NCCO1)CCCC2 | ? | 15µM* | ? | ? | ? | ?
CCCCn1c(O)c(C(CC)=Nc2ccc(OCC)cc2)c(=O)[nH]c1=O | 21µM* | ? | 9% | 2% | 4% | -4%
O=c1c2ccccc2nc(/C=C/c2ccc3c(c2)OCO3)n1-c1cccc(O)c1 | ? | i | ? | . | -15% | -11%
CCCCCn1c(N)c(C(=O)NCc2cccs2)c2nc3ccccc3nc21 | 13µM* | ? | 5.2µM* | 2.6µM* | ? | ?
O=C(c1ccc(C(F)(F)F)cc1)C1CCCN(Cc2ccncc2)C1 (stereo unspecified) | 7.3µM* | ? | ? | 6% | -25% | -25%
COc1cc([C@@H]2c3cc4c(cc3[C@@H](OC)[C@H]3COC(=O)[C@H]23)OCO4)cc(OC)c1O | ? | ? | ? | 5.2µM* | ? | ?
O=C(c1ccc(C(F)(F)F)cc1)C1CCCN(Cc2ccc(CO)o2)C1 (stereo unspecified) | 18µM* | i | 16% | 24% | -3% | 2%
COc1cc2c(c(OC)c1OC)-c1ccc(OC)c(=O)cc1[C@@H](NC(C)=O)CC2 | 7.3µM* | 0.073µM* | 0.042µM* | 0.0046µM* | ? | ?
Cc1cccn2c(=O)c3cc(C(=O)N4CCC5(CC4)OCCO5)n(C)c3nc12 | 3.7µM* | 3.3µM* | 2.6µM* | 7.3µM* | 16µM* | 13µM*
COc1ccc(-c2coc3c(C(=O)Nc4cc(OC)c(OC)c(OC)c4)cccc23)c(C)c1 | 13µM* | ? | . | . | ? | ?
CCCCCCn1c(N)c(C(=O)NCCN2CCOCC2)c2nc3ccccc3nc21 | ? | ? | 0.82µM* | 21µM* | ? | ?
CCCNC(=O)c1cc2c(c(-c3cccc(-c4cc5ccccc5o4)c3)n1)[C@@H](CCO)N(C(=O)NC(C)C)C2 | 18µM* | ? | . | . | ? | ?
O=C(c1ccco1)N1CCN(C(=O)c2ccc(COc3ccc(Cl)cc3Cl)o2)CC1 | ? | i | 21µM* | -2% | -3% | -5%
COC(=O)C1=Nc2ccccc2/C1=C\c1c(O)n(-c2ccc(Br)cc2)c(=O)[nH]c1=O | i | i | ? | -3% | ? | ?
